# Experimental data from PubChem BioAssay (NCI).
# Several values for one entry are separate records, joined by “and”; a condition that tells them apart may be missing. Identical values can stand only once. Compounds without any hit were thinned out: in the full panel of roughly 83,000, 20% have a hit.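 Interpretation: 100, growth as untreated; towards 0, rising growth inhibition; 0, no net growth; 0 to -100, cell death. Compounds scoring below 10 were considered active.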 Activity calls are given as the source filed them.
# Test system: MCF7 breast
# Assay: NCI-60 one-dose screen, 48 h (100 = growth as untreated, 0 = no growth, -100 = all killed)
# Details: 10 µM unless noted
# Description: Growth inhibition of the MCF7 human tumor cell line is measured as a screen for anti-cancer activity. Cells are grown in 96 well plates and exposed to the test compound for 48 hours. Compounds are tested at a single concentration, which is 10^-5 M for most compounds. The reported endpoint is percent growth (GI% or GIPRCNT), where numbers from 0 - 100% represent growth inhibition, and numbers from -100% - 0 represent cell death. For example, a value of 40 represents 60% growth inhibition. A value of 0 means no net growth occurred over the course of the experiment. A value of -40 indicates 40% of cells at the beginning of the experiment died by the end of the experiment. A value of -100 means all cells are dead at the end of the experiment.
# NCI-60 Human Tumor Cell Lines Screen was performed using the standard one-dose NCI protocol, which is described in more detail at https://dtp.cancer.gov/discovery_development/nci-60/default.htm.
# Compounds with GIPRCNT values below 10 were considered active. Activity score was based on GIPRCNT using the following formula: […]
# Score is 0 for GIPRCNT values of 100 or above, 50 for GIPRCNT values of 0, and 100 for GIPRCNT values of -100.
row,Structure (SMILES),growth
1,CC(=O)Nc1cc(S(=O)(=O)O)cc2cc(S(=O)(=O)O)c(N=Nc3ccccc3)c(O)c12,102% (inactive) and 91.9% (inactive)
2,O=C1C2=C(C(=O)c3ccccc31)C(O)(S(=O)(=O)O)C(O)(S(=O)(=O)O)C1N=CC=CC21 (stereo not given),29.1% (inactive) and 24.9% (inactive)
3,C=C1C(=O)OC2CC(C)C3(O)CCC(=O)C3(C)CC12 (stereo not given),13.7% [100 µM] (inactive) and 3.19% [100 µM] (active)
4,Cc1ccc(S(=O)(=O)NCN2C(=O)c3ccccc3C2=O)cc1,95.2% (inactive)
5,Cc1ccc(OCC2OC(n3cnc4c(Cl)nc(Cl)nc43)CC2Oc2ccc(C)cc2)cc1 (stereo not given),-91.5% [100 µM] (active) and -93.1% [100 µM] (active)
6,Clc1ccc(SSc2ccc(Cl)cc2)cc1,102% (inactive) and 75.1% (inactive)
7,CCOC(=O)Nc1nc2ccccc2[nH]1,113% (inactive) and 17.8% (inactive)
8,C[C@]12CC[C@@H]3c4ccc(OS(N)(=O)=O)cc4CC[C@H]3[C@@H]1CCC2=O,15.4% [100 µM] (inactive) and 44.8% [100 µM] (inactive)
9,COc1ccc2cc3[n+](cc2c1OC)CCc1cc2c(cc1-3)OCO2,61.9% (inactive) and 76.9% (inactive)
10,COc1ccc(Cn2c(NCCN=C(N)N)nc(=O)n(Cc3ccc(F)cc3)c2=O)cc1,93.3% (inactive) and 93% (inactive)
11,O=C(Nc1ccc(Cl)cc1)c1cc2ccccc2cc1O,12% (inactive) and -0.605% (active)
12,NC(=S)Nc1[nH]c(=S)nc2c1SC1=N/C(=C\c3ccco3)C(=O)N12,20.2% [100 µM] (inactive) and 4.03% [100 µM] (active)
13,COC(=O)C1CCC(=O)N1CN(C(C)=O)c1cccc(O)c1 (stereo not given),90.1% [100 µM] (inactive) and 83.5% [100 µM] (inactive)
14,O=[N+]([O-])c1ccc(-n2[nH]nnc2=S)cc1,95% (inactive)
15,O=C1C=CC=C/C1=C1\N=C(c2ccccc2OCC(=O)c2ccc(Br)cc2)SS1,77.7% [100 µM] (inactive) and 77% [100 µM] (inactive)
16,CCCCCCCCCCCCOc1ccccc1C=O,81.7% (inactive)
17,CCOc1ccc(Nc2c3ccccc3nc3ccccc23)cc1,91.3% (inactive) and 20.1% (inactive) and 8.99% (active)
18,S=C(S)N1CCCC1,72.9% (inactive) and 61.8% (inactive)
19,CC1CCCc2sc3nc(NNC(=O)c4cnccn4)n(-c4ccccc4)c(=O)c3c21 (stereo not given),6.57% (active) and 0.695% (active)
20,CCOc1ccc2cc(-c3nn(CC4CCN(C)CC4)c4ncnc(N)c34)ccc2c1,85.7% (inactive) and 55.5% (inactive)

row,Structure (SMILES),growth
1,N#C/C(=C1C=C/C(=N/O)C(Br)=C/1)c1ccccc1,18.2% (inactive)
2,CCN(CC)CCOc1ccc2c(c1)C(=O)c1cc(OCCN(CC)CC)ccc1-2,30.1% (inactive) and 7.03% (active)
3,Cc1ccc(C)c(NC(=O)/C(=N\N)C(c2cnc3ccc([N+](=O)[O-])cc3n2)[N+](=O)[O-])c1 (stereo not given),50.4% [100 µM] (inactive) and 9.64% [100 µM] (active)
4,CCCCCCCCCCCCC/C=C/[C@H]1[C@@H](C(=O)OC)N1S(=O)c1ccc(C)cc1 (stereo not given in full),53.6% [100 µM] (inactive) and 36.2% [100 µM] (inactive)
5,COC(=O)C(=O)C(C(=O)C(=O)Nc1ccccc1C(C)=O)c1nc2ccc(C(=O)c3ccccc3)cc2[nH]c1=O (stereo not given),25.6% [100 µM] (inactive) and 2.25% [100 µM] (active)
6,CCN(CC)CCC(CNc1c2ccc([N+](=O)[O-])cc2nc2cc(OC)c(OC)cc12)c1ccccc1 (stereo not given),-50.2% (active) and -97.5% (active)
7,O=C(N/N=C/c1ccccc1)N/N=C/c1ccccc1,99.1% (inactive) and 102% (inactive)
8,O=C(Cc1nc2ccc(C(=O)c3ccccc3)cc2[nH]c1=O)C(=O)Nc1ccccc1[N+](=O)[O-],27.4% [100 µM] (inactive) and 4.17% [100 µM] (active)
9,O=CC(O)C(O)C(O)CO (stereo not given),97.5% (inactive) and 94.6% (inactive)
10,Cc1cc(N(CCC#N)CCC#N)ccc1/C=N/NC(=O)c1cc(Cl)ccc1O,43.8% [100 µM] (inactive) and 13.1% [100 µM] (inactive)
11,O=[N+]([O-])c1ccc(N/N=C\c2cc(Br)ccc2O)nc1,13.4% (inactive) and 13.6% (inactive)
12,COC(=O)c1cnn2c1n[n+]([O-])c1ccccc12,68.2% [100 µM] (inactive) and 11.8% [100 µM] (inactive)
13,COc1ccccc1NC(=O)OCC#CCOC(=O)Nc1ccccc1OC,107% (inactive) and 91.8% (inactive)
14,COc1c(O)ccc(C2=Cc3ccc(O)cc3OC2)c1OC,-13.9% [100 µM] (active) and -13.3% [100 µM] (active)
15,COc1cc(/C=N/Nc2nc3c([nH]2)c(=O)n(C)c(=O)n3C)ccc1O,97% (inactive) and 95.2% (inactive)
16,OC(COc1cccc2ccccc12)CN1CCN(c2ccc(Cl)cc2)CC1 (stereo not given),83.6% (inactive) and 89.7% (inactive)
17,COc1cc2c(Nc3ccc(Cl)c(Cl)c3F)ncnc2cc1OCC1C[C@@H]2CN(C)C[C@@H]2C1 (stereo not given in full),-71.9% (active) and 13.4% (inactive)
18,Oc1ccc(/C=C/c2ccccc2)cc1,65% (inactive) and 75% (inactive)
19,N#CC1(C#N)C2CCCCC23OC(=N)C1(C#N)C(c1ccco1)O3 (stereo not given),-54% [100 µM] (active)
20,CN(C)c1ccc(C(=C2C=CC(=[N+](C)C)C=C2)c2ccccc2Cl)cc1,-9.73% (active) and -58.7% (active)
